Measurements published in the supplement of paper PMC7411054.

Experiments:
Assay in all cases: phenotypically active (imaging signature differs from DMSO and reproducible) at any of 0.3-9 uM (binary (1 = active, 0 = inactive)); higher = active
Conditions in all cases: treatment time: 24 h
A549-ACTB-RAB5A = system: A549-ACTB-RAB5A
Procedure, shortened: (§1)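 Four wells per concentration (0.3, 1, 3 or 9 µM) were treated for 24 h in each of fifteen gene-edited reporter lines from A549, HepG2 and WPMY1 cells, then imaged live. After normalising live-cell features to solvent control wells, deviation was defined as ≥3 of 4 wells lying past the 95th percentile of control Euclidean distances. Reproducibility was defined as a median replicate Pearson correlation above the 95th percentile of non-replicates. Both had to hold for phenotypic activity.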

A549-CANX-COX4 = system: A549-CANX-COX4
Procedure, shortened: as §1

A549-GM130-SQSTM1 = system: A549-GM130-SQSTM1
Procedure, shortened: as §1

A549-TP53BP1-CLTA = system: A549-TP53BP1-CLTA
Procedure, shortened: as §1

A549-TUBA1B-RELA = system: A549-TUBA1B-RELA
Procedure, shortened: as §1

HepG2-ACTB-RAB5A = system: HepG2-ACTB-RAB5A
Procedure, shortened: as §1

HepG2-CANX-COX4 = system: HepG2-CANX-COX4
Procedure, shortened: as §1

HepG2-GM130-SQSTM1 = system: HepG2-GM130-SQSTM1
Procedure, shortened: as §1

HepG2-TP53BP1-CLTA = system: HepG2-TP53BP1-CLTA
Procedure, shortened: as §1

HepG2-TUBA1B-RELA = system: HepG2-TUBA1B-RELA
Procedure, shortened: as §1

WPMY1-ACTB-RAB5A = system: WPMY1-ACTB-RAB5A
Procedure, shortened: as §1

WPMY1-CANX-COX4 = system: WPMY1-CANX-COX4
Procedure, shortened: as §1

WPMY1-GM130-SQSTM1 = system: WPMY1-GM130-SQSTM1
Procedure, shortened: as §1

WPMY1-TP53BP1-CLTA = system: WPMY1-TP53BP1-CLTA
Procedure, shortened: as §1

WPMY1-TUBA1B-RELA = system: WPMY1-TUBA1B-RELA
Procedure, shortened: as §1

Measured: phenotypically active

O=NN(CCCl)C(=O)NCCCl [carmustine]
inactive: A549-ACTB-RAB5A 0 | A549-CANX-COX4 0 | A549-GM130-SQSTM1 0 | A549-TP53BP1-CLTA 0 | A549-TUBA1B-RELA 0 | HepG2-ACTB-RAB5A 0 | HepG2-CANX-COX4 0 | HepG2-GM130-SQSTM1 0 | HepG2-TP53BP1-CLTA 0 | HepG2-TUBA1B-RELA 0 | WPMY1-ACTB-RAB5A 0 | WPMY1-CANX-COX4 0 | WPMY1-GM130-SQSTM1 0 | WPMY1-TP53BP1-CLTA 0 | WPMY1-TUBA1B-RELA 0

Nn1nnc2ccccc21
inactive: A549-ACTB-RAB5A 0 | A549-CANX-COX4 0 | A549-GM130-SQSTM1 0 | A549-TP53BP1-CLTA 0 | A549-TUBA1B-RELA 0 | HepG2-ACTB-RAB5A 0 | HepG2-CANX-COX4 0 | HepG2-GM130-SQSTM1 0 | HepG2-TP53BP1-CLTA 0 | HepG2-TUBA1B-RELA 0 | WPMY1-ACTB-RAB5A 0 | WPMY1-CANX-COX4 0 | WPMY1-GM130-SQSTM1 0 | WPMY1-TP53BP1-CLTA 0 | WPMY1-TUBA1B-RELA 0

CN1C(=O)CC[C@H]1c1cccnc1 [(-)-Cotinine]
inactive: A549-ACTB-RAB5A 0 | A549-CANX-COX4 0 | A549-GM130-SQSTM1 0 | A549-TP53BP1-CLTA 0 | A549-TUBA1B-RELA 0 | HepG2-ACTB-RAB5A 0 | HepG2-CANX-COX4 0 | HepG2-GM130-SQSTM1 0 | HepG2-TP53BP1-CLTA 0 | HepG2-TUBA1B-RELA 0 | WPMY1-ACTB-RAB5A 0 | WPMY1-CANX-COX4 0 | WPMY1-GM130-SQSTM1 0 | WPMY1-TP53BP1-CLTA 0 | WPMY1-TUBA1B-RELA 0

CN1CCN2c3ncccc3Cc3ccccc3C2C1 (stereo not given) [Mirtazapine]
inactive: A549-ACTB-RAB5A 0 | A549-CANX-COX4 0 | A549-GM130-SQSTM1 0 | A549-TP53BP1-CLTA 0 | A549-TUBA1B-RELA 0 | HepG2-ACTB-RAB5A 0 | HepG2-CANX-COX4 0 | HepG2-GM130-SQSTM1 0 | HepG2-TP53BP1-CLTA 0 | HepG2-TUBA1B-RELA 0 | WPMY1-ACTB-RAB5A 0 | WPMY1-CANX-COX4 0 | WPMY1-GM130-SQSTM1 0 | WPMY1-TP53BP1-CLTA 0 | WPMY1-TUBA1B-RELA 0

Cc1ccc2ccc(C(Nc3ccccc3)c3ccccc3)c(O)c2n1 (stereo not given)
inactive: A549-ACTB-RAB5A 0 | A549-CANX-COX4 0 | A549-GM130-SQSTM1 0 | A549-TP53BP1-CLTA 0 | A549-TUBA1B-RELA 0 | HepG2-ACTB-RAB5A 0 | HepG2-CANX-COX4 0 | HepG2-GM130-SQSTM1 0 | HepG2-TP53BP1-CLTA 0 | HepG2-TUBA1B-RELA 0 | WPMY1-ACTB-RAB5A 0 | WPMY1-CANX-COX4 0 | WPMY1-GM130-SQSTM1 0 | WPMY1-TP53BP1-CLTA 0 | WPMY1-TUBA1B-RELA 0

CCOC(=O)[C@H](CCc1ccccc1)N[C@H]1CCc2ccccc2N(CC(=O)O)C1=O [benazepril]
inactive: A549-ACTB-RAB5A 0 | A549-CANX-COX4 0 | A549-GM130-SQSTM1 0 | A549-TP53BP1-CLTA 0 | A549-TUBA1B-RELA 0 | HepG2-ACTB-RAB5A 0 | HepG2-CANX-COX4 0 | HepG2-GM130-SQSTM1 0 | HepG2-TP53BP1-CLTA 0 | HepG2-TUBA1B-RELA 0 | WPMY1-ACTB-RAB5A 0 | WPMY1-CANX-COX4 0 | WPMY1-GM130-SQSTM1 0 | WPMY1-TP53BP1-CLTA 0 | WPMY1-TUBA1B-RELA 0

Cc1ccc(-c2csc3ncnc(SCCC(=O)O)c23)cc1
inactive: A549-ACTB-RAB5A 0 | A549-CANX-COX4 0 | A549-GM130-SQSTM1 0 | A549-TP53BP1-CLTA 0 | A549-TUBA1B-RELA 0 | HepG2-ACTB-RAB5A 0 | HepG2-CANX-COX4 0 | HepG2-GM130-SQSTM1 0 | HepG2-TP53BP1-CLTA 0 | HepG2-TUBA1B-RELA 0 | WPMY1-ACTB-RAB5A 0 | WPMY1-CANX-COX4 0 | WPMY1-GM130-SQSTM1 0 | WPMY1-TP53BP1-CLTA 0 | WPMY1-TUBA1B-RELA 0

c1ccc2c(c1)CCCC2C1=NCCN1 (stereo not given) [tetrahydrozoline]
inactive: A549-ACTB-RAB5A 0 | A549-CANX-COX4 0 | A549-GM130-SQSTM1 0 | A549-TP53BP1-CLTA 0 | A549-TUBA1B-RELA 0 | HepG2-ACTB-RAB5A 0 | HepG2-CANX-COX4 0 | HepG2-GM130-SQSTM1 0 | HepG2-TP53BP1-CLTA 0 | HepG2-TUBA1B-RELA 0 | WPMY1-ACTB-RAB5A 0 | WPMY1-CANX-COX4 0 | WPMY1-GM130-SQSTM1 0 | WPMY1-TP53BP1-CLTA 0 | WPMY1-TUBA1B-RELA 0

N=C(N)NN=Cc1c(Cl)cccc1Cl [guanabenz]
inactive: A549-ACTB-RAB5A 0 | A549-CANX-COX4 0 | A549-GM130-SQSTM1 0 | A549-TP53BP1-CLTA 0 | A549-TUBA1B-RELA 0 | HepG2-ACTB-RAB5A 0 | HepG2-CANX-COX4 0 | HepG2-GM130-SQSTM1 0 | HepG2-TP53BP1-CLTA 0 | HepG2-TUBA1B-RELA 0 | WPMY1-ACTB-RAB5A 0 | WPMY1-CANX-COX4 0 | WPMY1-GM130-SQSTM1 0 | WPMY1-TP53BP1-CLTA 0 | WPMY1-TUBA1B-RELA 0

CC1=CC(=O)C2=C(C)CC[C@@H]3[C@H](OC(=O)[C@H]3C)[C@@H]12 [Leucomisine]
inactive: A549-ACTB-RAB5A 0 | A549-CANX-COX4 0 | A549-GM130-SQSTM1 0 | A549-TP53BP1-CLTA 0 | A549-TUBA1B-RELA 0 | HepG2-ACTB-RAB5A 0 | HepG2-CANX-COX4 0 | HepG2-GM130-SQSTM1 0 | HepG2-TP53BP1-CLTA 0 | HepG2-TUBA1B-RELA 0 | WPMY1-ACTB-RAB5A 0 | WPMY1-CANX-COX4 0 | WPMY1-GM130-SQSTM1 0 | WPMY1-TP53BP1-CLTA 0 | WPMY1-TUBA1B-RELA 0

COC(=O)c1sccc1S(=O)(=O)Nc1ccc(Nc2ccccc2)cc1OC
inactive: A549-ACTB-RAB5A 0 | A549-CANX-COX4 0 | A549-GM130-SQSTM1 0 | A549-TP53BP1-CLTA 0 | A549-TUBA1B-RELA 0 | HepG2-ACTB-RAB5A 0 | HepG2-CANX-COX4 0 | HepG2-GM130-SQSTM1 0 | HepG2-TP53BP1-CLTA 0 | HepG2-TUBA1B-RELA 0 | WPMY1-ACTB-RAB5A 0 | WPMY1-CANX-COX4 0 | WPMY1-GM130-SQSTM1 0 | WPMY1-TP53BP1-CLTA 0 | WPMY1-TUBA1B-RELA 0
